Experimental data: the supplement of paper PMC10681739

What follows are sequences tested against T1, ETS1 (UniProt P14921) (assay: ETS1 binding intensity (PBM fluorescence), ETS1 alone (arbitrary fluorescence units); higher = stronger binding). Conditions: ETS1 concentration 1 nM; RUNX1 concentration 0 nM.
T1 sequence: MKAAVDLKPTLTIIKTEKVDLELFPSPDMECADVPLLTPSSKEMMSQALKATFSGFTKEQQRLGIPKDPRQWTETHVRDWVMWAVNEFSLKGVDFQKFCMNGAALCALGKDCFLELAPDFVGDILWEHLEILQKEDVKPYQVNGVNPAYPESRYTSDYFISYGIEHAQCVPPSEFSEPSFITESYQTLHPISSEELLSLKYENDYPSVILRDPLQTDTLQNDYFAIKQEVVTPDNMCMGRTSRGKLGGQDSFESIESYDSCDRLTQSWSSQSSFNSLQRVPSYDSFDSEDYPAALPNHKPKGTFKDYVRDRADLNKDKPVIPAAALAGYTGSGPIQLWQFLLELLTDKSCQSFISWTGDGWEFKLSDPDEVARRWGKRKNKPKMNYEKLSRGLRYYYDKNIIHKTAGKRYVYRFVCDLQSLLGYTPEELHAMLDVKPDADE
GGGCAGCAGCAGACCGGAAACCACAGCCGACTAAGA was tested, and the ETS1 binding intensity was 10700.
Sequence GCTCTGGGTCACACAGGATGTGGTTTTTGAAGTTTG has an ETS1 binding intensity of 8060.
In the case of ACCCAGTAGGGGCCAGGATGTGGTGAAAAGAGAATT, the ETS1 binding intensity is reported as 1610.
In the case of TCAAGTTTGGTAACAGGATGTGGTAGGAGGAACACA, the ETS1 binding intensity is reported as 8320.
CTCTGGCAGGAAGCTCTGAGGGCTAAACCACAAAAA gave an ETS1 binding intensity of 1110.
AAAGCATTTCCTGCCTTGACTTAACCACAAGACAGG gave an ETS1 binding intensity of 1880.
With CCTGCGGATCACGGAAGTGGCTGCGGTCGGCGCCAT the ETS1 binding intensity was 2160.
TGCTTAGCGGGAAGTGCTTACACCACAAAACAAGAC was tested, and the ETS1 binding intensity was 678.
ACCAACCGGAAGTGATCGTGTTGTGGCCGAAGGAGG was tested, and the ETS1 binding intensity was 16100.
CCTAGAACCGGAAGAGAAAGGGGCTGCGGTGCAGCA showed an ETS1 binding intensity of 1680.
ATCACTTGTTTCCGCCAGCAAACCACAGGTCCCCAG was tested, and the ETS1 binding intensity was 417.
CCTGCTGCTTCCGCCCGGAGTTGTTGTGGGCTCCAG showed an ETS1 binding intensity of 643.
GAAGGAAGTGGAGACAGTAAGGGGAAACCACAAACC gave an ETS1 binding intensity of 1060.
Sequence GCGCCCTCCAGGAAACGCCGCGGTTTACTGTCTGCC has an ETS1 binding intensity of 1120.
For CCAGCCGGAAGCCCCGCCCCCTAGAGGCACCGCGGA, the ETS1 binding intensity was 1010.
AAACAGGAAATCACAGCAGCGTTGCGGAGTGGAGCA gave an ETS1 binding intensity of 1100.
With GGCTCGGCAAACATCCGGCTCCGCGGTGGAACGGGA the ETS1 binding intensity was 1430.
With TTCAACAGGATGTGGGAACTTGACTCTCGCCGCAAA the ETS1 binding intensity was 3560.
In the case of GCCACACTTCCGGCGGGGCTGCGACCGCAGAGGGGC, the ETS1 binding intensity is reported as 1170.
For CAAGCCAGGAAGAGGGCCCTCACCAGAAACCGCACT, the ETS1 binding intensity was 407.
TGAAGTACTAGTCAAGGATGTGGTTTTACATAGCAG showed an ETS1 binding intensity of 586.
